This is an account of results in article PMC7862700, “An all-to-all approach to the identification of sequence-specific readers for epigenetic DNA modifications on cytosine”.

What all share (test): DAPPL (digital affinity profiling via proximity ligation, sequencing); 10 mM Tris-HCl pH 7.5, 50 mM NaCl, 1 mM DTT, 4% glycerol, room temperature, 30 min; GST-TFs on glutathione beads, 16-mer random dsDNA library, 0.1% formaldehyde crosslink after washing; high values mean tight binding
Assay [1] concerns the target T1, FLI1 (Homo sapiens, UniProt Q01543 1-452).
T1 sequence: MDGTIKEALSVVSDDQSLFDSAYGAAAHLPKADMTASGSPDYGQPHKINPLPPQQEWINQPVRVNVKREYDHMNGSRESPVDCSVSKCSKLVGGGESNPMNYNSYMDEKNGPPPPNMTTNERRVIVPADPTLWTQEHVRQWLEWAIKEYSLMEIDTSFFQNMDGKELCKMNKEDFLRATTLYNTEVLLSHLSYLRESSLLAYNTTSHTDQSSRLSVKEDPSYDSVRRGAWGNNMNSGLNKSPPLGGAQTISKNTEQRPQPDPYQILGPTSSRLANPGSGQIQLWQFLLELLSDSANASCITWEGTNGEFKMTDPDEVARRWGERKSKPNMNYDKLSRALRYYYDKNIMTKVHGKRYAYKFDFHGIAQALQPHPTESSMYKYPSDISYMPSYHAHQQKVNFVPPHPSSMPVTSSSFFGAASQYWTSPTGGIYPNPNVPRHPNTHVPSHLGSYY
To be noted: protein: recombinant; tags: N-terminal GST; dsDNA, one strand shown. In short, it runs like this:
(§1)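 Beads coated with glutathione captured GST-fused human transcription factors that had been expressed in yeast, and the factors were then given DNA barcodes and pooled with a tag-only sample. The pools were incubated with 200 nmole of a random double-stranded 16-mer DNA library in Tris/NaCl/DTT/glycerol buffer for 30 min at room temperature, washed, crosslinked with 0.1% formaldehyde and proximity-ligated with BsaI/T4 ligase at 37 °C for 1 h. PCR amplification and Illumina NextSeq500 sequencing came last. Binding signal is each hexamer's read frequency for a factor divided by its frequency for the tag-only sample.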

Assay [2] concerns the target T2, GABPA (Homo sapiens, UniProt Q06546 1-454).
T2 sequence: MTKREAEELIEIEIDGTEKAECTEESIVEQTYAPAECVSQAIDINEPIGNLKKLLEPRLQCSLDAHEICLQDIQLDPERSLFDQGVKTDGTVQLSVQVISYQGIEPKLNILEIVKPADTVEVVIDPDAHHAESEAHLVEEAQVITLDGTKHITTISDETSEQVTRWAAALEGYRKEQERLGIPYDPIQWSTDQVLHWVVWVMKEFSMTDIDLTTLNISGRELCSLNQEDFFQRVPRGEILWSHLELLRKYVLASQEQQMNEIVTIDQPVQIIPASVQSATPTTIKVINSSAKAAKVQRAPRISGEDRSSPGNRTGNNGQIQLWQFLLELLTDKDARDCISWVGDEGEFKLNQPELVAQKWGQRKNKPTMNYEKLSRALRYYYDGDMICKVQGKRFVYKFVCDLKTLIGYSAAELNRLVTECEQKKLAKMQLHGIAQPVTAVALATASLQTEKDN
To be noted: protein: recombinant; tags: N-terminal GST; dsDNA, one strand shown. In short, it runs like this:
as §1

In assay [3] the target is ELF1 (Homo sapiens, UniProt P32519 1-619). To be noted: protein: recombinant; tags: N-terminal GST; dsDNA, one strand shown. In short, it runs like this: as §1
Assay [4] concerns the target T3, EHF (Homo sapiens, UniProt Q9NZC4 1-300).
T3 sequence: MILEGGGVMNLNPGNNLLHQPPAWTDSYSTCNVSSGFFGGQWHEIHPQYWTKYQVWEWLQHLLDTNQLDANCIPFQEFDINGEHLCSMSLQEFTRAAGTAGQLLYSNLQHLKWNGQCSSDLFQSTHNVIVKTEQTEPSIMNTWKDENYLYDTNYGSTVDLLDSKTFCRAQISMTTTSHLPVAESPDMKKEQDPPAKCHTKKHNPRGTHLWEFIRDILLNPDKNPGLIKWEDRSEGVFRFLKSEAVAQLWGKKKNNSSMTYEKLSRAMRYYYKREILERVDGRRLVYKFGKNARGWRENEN
To be noted: protein: recombinant; tags: N-terminal GST; dsDNA, one strand shown. In short, it runs like this:
as §1

The target in assay [5] is SPI1 (Homo sapiens, UniProt P17947 1-270). To be noted: protein: recombinant; tags: N-terminal GST; dsDNA, one strand shown. In short, it runs like this:
as §1

Assay [6] has as its target SPIB (Homo sapiens, UniProt Q01892 1-262). To be noted: protein: recombinant; tags: N-terminal GST; dsDNA, one strand shown. In short, it runs like this: as §1
The target of assay [7] is T4, ELK3 (Homo sapiens, UniProt P41970 1-407).
T4 sequence: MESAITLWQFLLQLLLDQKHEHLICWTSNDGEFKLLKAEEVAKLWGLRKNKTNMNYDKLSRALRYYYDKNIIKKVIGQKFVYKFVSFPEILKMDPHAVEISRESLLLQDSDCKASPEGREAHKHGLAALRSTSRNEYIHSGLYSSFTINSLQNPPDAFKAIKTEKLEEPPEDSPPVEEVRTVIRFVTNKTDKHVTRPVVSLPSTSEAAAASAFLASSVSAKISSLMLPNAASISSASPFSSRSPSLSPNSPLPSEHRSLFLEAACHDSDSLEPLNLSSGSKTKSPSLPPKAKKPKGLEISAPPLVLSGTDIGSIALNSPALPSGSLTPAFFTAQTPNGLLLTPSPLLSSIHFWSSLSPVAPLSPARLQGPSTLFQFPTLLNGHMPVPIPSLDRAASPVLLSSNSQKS
To be noted: protein: recombinant; tags: N-terminal GST; dsDNA, one strand shown. In short, it runs like this:
as §1

Assay [8] deals with ETV5 (Homo sapiens, UniProt P41161 1-510). To be noted: protein: recombinant; tags: N-terminal GST; dsDNA, one strand shown. In short, it runs like this: as §1
Assay [9] deals with HSF1 (Homo sapiens, UniProt Q00613 1-529). To be noted: protein: recombinant; tags: N-terminal GST; chain copies: 3; dsDNA, one strand shown. In short, it runs like this:
as §1

For assay [10], the target named is T5, SPIC (Homo sapiens, UniProt Q8N5J4 1-248).
T5 sequence: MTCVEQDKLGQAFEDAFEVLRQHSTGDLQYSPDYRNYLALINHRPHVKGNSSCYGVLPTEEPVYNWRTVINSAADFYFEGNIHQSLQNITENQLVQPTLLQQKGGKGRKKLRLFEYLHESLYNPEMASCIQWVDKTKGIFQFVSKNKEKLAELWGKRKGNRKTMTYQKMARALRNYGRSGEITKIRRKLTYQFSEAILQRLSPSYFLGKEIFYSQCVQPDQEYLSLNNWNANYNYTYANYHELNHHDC
To be noted: protein: recombinant; tags: N-terminal GST; dsDNA, one strand shown. In short, it runs like this: as §1

The target in assay [11] is ELF4 (Homo sapiens, UniProt Q99607 1-663). To be noted: protein: recombinant; tags: N-terminal GST; dsDNA, one strand shown. In short, it runs like this:
as §1

The target of assay [12] is T6, ELK4 (Homo sapiens, UniProt P28324-2 1-405).
T6 sequence: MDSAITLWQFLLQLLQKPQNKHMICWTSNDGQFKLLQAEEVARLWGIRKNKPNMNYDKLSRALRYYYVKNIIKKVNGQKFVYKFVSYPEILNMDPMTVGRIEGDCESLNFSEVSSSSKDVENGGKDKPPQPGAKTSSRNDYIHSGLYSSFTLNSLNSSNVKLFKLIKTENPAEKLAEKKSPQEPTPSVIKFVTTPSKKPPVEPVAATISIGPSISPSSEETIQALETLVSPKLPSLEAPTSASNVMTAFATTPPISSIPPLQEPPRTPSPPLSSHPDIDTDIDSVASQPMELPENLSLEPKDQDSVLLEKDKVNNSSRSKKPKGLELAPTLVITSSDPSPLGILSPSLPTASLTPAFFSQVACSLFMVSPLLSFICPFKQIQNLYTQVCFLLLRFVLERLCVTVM
To be noted: protein: recombinant; tags: N-terminal GST; dsDNA, one strand shown. In short, it runs like this:
as §1

The target in assay [13] is T7, ETV2 (Homo sapiens, UniProt O00321 1-342).
T7 sequence: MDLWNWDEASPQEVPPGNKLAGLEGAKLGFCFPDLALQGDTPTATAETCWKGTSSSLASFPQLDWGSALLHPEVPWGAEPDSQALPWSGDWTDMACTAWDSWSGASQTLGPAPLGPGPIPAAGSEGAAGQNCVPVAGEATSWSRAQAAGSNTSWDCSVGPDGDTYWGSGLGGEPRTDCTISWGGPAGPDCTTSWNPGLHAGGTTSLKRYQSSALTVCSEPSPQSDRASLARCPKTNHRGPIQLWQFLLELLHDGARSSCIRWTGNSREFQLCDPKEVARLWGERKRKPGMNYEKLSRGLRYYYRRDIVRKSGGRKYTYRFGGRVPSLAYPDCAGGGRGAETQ
To be noted: protein: recombinant; tags: N-terminal GST; dsDNA, one strand shown. In short, it runs like this: as §1

For assay [14], the target named is CRX (Homo sapiens, UniProt O43186 1-299). To be noted: protein: recombinant; tags: N-terminal GST; dsDNA, one strand shown. In short, it runs like this: as §1
The target of assay [15] is ETV1 (Homo sapiens, UniProt P50549 1-477). To be noted: protein: recombinant; tags: N-terminal GST; dsDNA, one strand shown. In short, it runs like this:
as §1

The target of assay [16] is T8, ERG (Homo sapiens, UniProt P11308 1-479).
T8 sequence: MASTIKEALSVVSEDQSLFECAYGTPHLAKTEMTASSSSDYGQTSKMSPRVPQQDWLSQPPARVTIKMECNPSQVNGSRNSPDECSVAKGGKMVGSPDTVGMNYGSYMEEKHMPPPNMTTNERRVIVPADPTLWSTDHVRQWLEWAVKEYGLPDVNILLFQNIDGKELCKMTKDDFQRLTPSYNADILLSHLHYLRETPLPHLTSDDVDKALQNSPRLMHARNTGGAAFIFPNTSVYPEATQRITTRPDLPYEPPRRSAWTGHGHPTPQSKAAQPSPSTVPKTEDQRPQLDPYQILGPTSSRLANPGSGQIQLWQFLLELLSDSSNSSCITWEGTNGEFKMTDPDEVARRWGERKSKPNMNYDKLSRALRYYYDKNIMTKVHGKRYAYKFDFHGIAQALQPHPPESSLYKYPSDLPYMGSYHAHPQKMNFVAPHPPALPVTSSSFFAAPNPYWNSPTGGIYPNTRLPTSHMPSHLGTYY
To be noted: protein: recombinant; tags: N-terminal GST; dsDNA, one strand shown. In short, it runs like this:
as §1

ETV5, sequence (P41161 whole entry): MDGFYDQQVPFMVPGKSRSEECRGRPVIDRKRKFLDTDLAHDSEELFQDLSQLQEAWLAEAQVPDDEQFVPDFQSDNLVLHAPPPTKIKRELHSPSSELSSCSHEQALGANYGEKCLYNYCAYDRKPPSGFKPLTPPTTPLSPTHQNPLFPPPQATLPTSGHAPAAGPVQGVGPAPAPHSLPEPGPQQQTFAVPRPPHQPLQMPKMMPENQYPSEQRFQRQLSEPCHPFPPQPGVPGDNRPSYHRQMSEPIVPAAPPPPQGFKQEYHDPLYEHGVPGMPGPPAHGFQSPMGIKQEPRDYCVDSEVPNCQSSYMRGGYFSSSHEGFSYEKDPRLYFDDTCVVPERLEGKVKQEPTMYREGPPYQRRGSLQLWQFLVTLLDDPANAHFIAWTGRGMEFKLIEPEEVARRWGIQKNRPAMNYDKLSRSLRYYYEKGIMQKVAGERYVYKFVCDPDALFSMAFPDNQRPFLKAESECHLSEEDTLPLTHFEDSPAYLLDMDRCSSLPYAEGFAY
HSF1, sequence (Q00613 whole entry): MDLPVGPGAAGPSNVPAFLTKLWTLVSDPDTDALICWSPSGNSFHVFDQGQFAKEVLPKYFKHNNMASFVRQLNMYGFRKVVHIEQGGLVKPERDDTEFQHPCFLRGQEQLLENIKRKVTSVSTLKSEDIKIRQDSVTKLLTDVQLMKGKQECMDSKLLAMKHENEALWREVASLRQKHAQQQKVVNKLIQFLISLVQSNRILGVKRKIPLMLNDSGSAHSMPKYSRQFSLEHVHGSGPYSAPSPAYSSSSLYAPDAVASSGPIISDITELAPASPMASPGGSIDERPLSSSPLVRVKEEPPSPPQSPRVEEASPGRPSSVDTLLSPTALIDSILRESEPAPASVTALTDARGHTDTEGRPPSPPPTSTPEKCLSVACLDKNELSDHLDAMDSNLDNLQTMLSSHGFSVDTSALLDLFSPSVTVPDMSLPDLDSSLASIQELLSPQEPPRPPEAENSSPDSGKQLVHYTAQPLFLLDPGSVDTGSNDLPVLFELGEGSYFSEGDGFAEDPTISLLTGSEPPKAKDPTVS
SPIB, sequence (Q01892 whole entry): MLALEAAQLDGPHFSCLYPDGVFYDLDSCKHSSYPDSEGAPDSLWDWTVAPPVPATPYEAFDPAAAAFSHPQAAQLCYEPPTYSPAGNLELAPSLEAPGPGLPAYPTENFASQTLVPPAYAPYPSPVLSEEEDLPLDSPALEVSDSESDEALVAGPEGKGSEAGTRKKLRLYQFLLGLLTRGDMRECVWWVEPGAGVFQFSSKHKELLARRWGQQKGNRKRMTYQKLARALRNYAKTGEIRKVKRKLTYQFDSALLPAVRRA
CRX, sequence (O43186 whole entry): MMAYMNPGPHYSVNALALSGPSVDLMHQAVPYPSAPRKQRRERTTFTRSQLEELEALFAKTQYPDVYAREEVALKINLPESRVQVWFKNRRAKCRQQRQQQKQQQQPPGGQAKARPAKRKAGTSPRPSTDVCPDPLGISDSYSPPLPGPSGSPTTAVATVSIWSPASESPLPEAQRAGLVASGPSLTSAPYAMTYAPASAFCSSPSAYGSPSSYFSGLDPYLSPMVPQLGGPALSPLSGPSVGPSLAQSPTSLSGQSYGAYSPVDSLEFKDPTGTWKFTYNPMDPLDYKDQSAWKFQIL
ELF4, sequence (Q99607 whole entry): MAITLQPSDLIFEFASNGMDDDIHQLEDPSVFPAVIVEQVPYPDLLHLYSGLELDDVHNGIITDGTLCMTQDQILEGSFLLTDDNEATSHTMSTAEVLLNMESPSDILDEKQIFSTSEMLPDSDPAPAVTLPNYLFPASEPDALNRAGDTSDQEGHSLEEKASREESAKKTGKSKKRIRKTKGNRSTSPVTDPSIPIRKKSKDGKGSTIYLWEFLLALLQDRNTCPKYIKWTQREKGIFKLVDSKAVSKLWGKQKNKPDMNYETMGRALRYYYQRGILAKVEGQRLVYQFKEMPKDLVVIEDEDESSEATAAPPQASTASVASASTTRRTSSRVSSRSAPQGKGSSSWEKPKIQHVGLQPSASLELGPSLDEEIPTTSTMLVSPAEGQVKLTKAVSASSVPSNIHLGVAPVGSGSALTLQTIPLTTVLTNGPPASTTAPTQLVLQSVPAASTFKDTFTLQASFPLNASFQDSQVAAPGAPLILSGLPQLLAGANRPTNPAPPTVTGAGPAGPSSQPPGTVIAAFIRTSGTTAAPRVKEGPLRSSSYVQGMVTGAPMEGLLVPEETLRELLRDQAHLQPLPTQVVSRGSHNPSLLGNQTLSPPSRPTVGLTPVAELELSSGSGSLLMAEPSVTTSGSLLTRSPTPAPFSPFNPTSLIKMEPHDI
ELF1, sequence (P32519 whole entry): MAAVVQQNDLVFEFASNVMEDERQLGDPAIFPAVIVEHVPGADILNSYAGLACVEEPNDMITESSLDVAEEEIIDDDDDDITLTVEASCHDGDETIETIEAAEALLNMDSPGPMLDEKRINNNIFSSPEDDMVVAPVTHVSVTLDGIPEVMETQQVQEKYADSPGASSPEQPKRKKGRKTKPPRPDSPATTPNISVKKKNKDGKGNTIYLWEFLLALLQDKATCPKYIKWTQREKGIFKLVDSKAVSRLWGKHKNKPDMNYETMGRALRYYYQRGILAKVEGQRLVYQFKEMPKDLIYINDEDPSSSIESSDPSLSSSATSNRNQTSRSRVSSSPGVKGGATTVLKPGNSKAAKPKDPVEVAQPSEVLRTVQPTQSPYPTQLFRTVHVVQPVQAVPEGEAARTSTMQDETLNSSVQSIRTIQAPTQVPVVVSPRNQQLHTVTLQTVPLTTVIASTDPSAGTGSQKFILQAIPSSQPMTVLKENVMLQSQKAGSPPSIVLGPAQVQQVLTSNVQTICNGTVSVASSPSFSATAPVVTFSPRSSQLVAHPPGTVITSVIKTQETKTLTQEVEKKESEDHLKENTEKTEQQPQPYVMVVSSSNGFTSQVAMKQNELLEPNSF
ETV1, sequence (P50549 whole entry): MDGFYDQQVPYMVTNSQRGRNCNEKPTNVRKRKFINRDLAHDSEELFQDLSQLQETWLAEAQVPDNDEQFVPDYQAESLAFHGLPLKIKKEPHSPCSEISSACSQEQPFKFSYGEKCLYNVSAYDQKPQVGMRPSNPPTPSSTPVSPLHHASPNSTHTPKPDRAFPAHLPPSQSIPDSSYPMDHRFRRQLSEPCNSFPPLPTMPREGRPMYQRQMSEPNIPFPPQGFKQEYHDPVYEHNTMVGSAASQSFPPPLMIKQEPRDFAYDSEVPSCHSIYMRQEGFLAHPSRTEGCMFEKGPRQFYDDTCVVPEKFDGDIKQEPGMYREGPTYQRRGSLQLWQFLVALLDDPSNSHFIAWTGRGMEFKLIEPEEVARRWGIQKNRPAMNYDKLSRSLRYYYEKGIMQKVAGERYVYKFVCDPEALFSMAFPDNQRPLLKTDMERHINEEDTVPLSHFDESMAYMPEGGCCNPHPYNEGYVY

Take CTGTAA: the binding signal is 1.06 fold enrichment (6-mer frequency, TF over GST control) in assay [1]; 1.07 fold enrichment (6-mer frequency, TF over GST control) in assay [2]; 1.12 fold enrichment (6-mer frequency, TF over GST control) in [3]; 1.09 fold enrichment (6-mer frequency, TF over GST control) in assay [4]; 1.11 fold enrichment (6-mer frequency, TF over GST control) in assay [5]; 1.04 fold enrichment (6-mer frequency, TF over GST control) in assay [6]. In addition, the binding signal in assay [7] is 1.24 fold enrichment (6-mer frequency, TF over GST control); in assay [8] it was 1.05 fold enrichment (6-mer frequency, TF over GST control); in assay [9], 1.09 fold enrichment (6-mer frequency, TF over GST control); in assay [10], 1.24 fold enrichment (6-mer frequency, TF over GST control); in assay [11], 1.06 fold enrichment (6-mer frequency, TF over GST control); in assay [12] it was 1.09 fold enrichment (6-mer frequency, TF over GST control). Also, the binding signal in assay [13] was 1.21 fold enrichment (6-mer frequency, TF over GST control); in assay [14], 1.25 fold enrichment (6-mer frequency, TF over GST control); in assay [15] it was 1 fold enrichment (6-mer frequency, TF over GST control).
Turning to GAAAGA, the binding signal is 1.01 fold enrichment (6-mer frequency, TF over GST control) in assay [1]; 1.02 fold enrichment (6-mer frequency, TF over GST control) in assay [16]; 1.08 fold enrichment (6-mer frequency, TF over GST control) in assay [3]; 1.01 fold enrichment (6-mer frequency, TF over GST control) in assay [4]; 1.14 fold enrichment (6-mer frequency, TF over GST control) in assay [5]; 1.02 fold enrichment (6-mer frequency, TF over GST control) in [6]. Further, the binding signal was 1.04 fold enrichment (6-mer frequency, TF over GST control) in assay [8]; 1.4 fold enrichment (6-mer frequency, TF over GST control) in assay [9]; 1.05 fold enrichment (6-mer frequency, TF over GST control) in [10]; 1.07 fold enrichment (6-mer frequency, TF over GST control) in assay [11]; 1.01 fold enrichment (6-mer frequency, TF over GST control) in assay [12]; 1.07 fold enrichment (6-mer frequency, TF over GST control) in [13]. Moreover, the binding signal in assay [14] is 1.01 fold enrichment (6-mer frequency, TF over GST control); in [15], 1.03 fold enrichment (6-mer frequency, TF over GST control).
